# Experimental data taken from paper PMC7862700, “An all-to-all approach to the identification of sequence-specific readers for epigenetic DNA modifications on cytosine”.
# Tests used:
# Experiment in all cases: DAPPL (digital affinity profiling via proximity ligation, sequencing); 10 mM Tris-HCl pH 7.5, 50 mM NaCl, 1 mM DTT, 4% glycerol, room temperature, 30 min; GST-TFs on glutathione beads, 16-mer random dsDNA library, 0.1% formaldehyde crosslink after washing; high values mean tight binding
# FLI1 = target: T1, FLI1 (Homo sapiens, UniProt Q01543 1-452); settings: protein: recombinant; tags: N-terminal GST; dsDNA, one strand shown
# T1 sequence: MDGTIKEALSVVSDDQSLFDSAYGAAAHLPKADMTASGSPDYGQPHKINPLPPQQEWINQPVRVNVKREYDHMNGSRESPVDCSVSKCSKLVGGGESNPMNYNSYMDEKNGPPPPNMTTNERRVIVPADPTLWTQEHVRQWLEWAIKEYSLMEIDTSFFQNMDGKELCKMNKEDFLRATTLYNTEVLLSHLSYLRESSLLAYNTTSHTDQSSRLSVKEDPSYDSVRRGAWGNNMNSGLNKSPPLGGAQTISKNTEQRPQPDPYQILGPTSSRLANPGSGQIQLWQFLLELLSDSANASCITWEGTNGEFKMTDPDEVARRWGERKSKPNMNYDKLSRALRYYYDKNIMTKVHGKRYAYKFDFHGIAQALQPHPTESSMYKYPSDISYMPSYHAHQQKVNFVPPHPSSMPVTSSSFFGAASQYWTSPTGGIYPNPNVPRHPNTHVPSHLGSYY
# Procedure, shortened: (§1)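 Human transcription factors carrying a GST fusion were produced in yeast, bound to glutathione beads, tagged with DNA barcodes and pooled together with a tag-only sample. Each pool was held with 200 nmole of a random double-stranded 16-mer DNA library in Tris/NaCl/DTT/glycerol buffer for 30 min at room temperature, then washed, crosslinked in 0.1% formaldehyde, proximity-ligated with BsaI/T4 ligase (1 h, 37 °C), PCR-amplified and sequenced on an Illumina NextSeq500. Binding signal is the read frequency of each hexamer for a given factor divided by its frequency in the tag-only sample.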
# ELK1 = target: T2, ELK1 (Homo sapiens, UniProt P19419 1-428); settings: protein: recombinant; tags: N-terminal GST; dsDNA, one strand shown
# T2 sequence: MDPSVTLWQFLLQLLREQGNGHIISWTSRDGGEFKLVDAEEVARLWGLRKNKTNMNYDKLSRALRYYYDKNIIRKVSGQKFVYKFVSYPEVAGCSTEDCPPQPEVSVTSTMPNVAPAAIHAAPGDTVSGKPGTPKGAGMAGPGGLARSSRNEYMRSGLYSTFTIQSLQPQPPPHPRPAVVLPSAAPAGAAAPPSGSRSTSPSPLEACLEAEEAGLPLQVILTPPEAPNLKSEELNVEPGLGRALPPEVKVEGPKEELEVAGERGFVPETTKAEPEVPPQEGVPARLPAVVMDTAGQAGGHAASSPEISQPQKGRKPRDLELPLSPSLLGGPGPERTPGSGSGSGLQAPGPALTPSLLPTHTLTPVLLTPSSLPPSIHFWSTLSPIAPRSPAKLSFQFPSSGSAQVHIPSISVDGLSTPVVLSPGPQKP
# Procedure, shortened: as §1
# GABPA = target: T3, GABPA (Homo sapiens, UniProt Q06546 1-454); settings: protein: recombinant; tags: N-terminal GST; dsDNA, one strand shown
# T3 sequence: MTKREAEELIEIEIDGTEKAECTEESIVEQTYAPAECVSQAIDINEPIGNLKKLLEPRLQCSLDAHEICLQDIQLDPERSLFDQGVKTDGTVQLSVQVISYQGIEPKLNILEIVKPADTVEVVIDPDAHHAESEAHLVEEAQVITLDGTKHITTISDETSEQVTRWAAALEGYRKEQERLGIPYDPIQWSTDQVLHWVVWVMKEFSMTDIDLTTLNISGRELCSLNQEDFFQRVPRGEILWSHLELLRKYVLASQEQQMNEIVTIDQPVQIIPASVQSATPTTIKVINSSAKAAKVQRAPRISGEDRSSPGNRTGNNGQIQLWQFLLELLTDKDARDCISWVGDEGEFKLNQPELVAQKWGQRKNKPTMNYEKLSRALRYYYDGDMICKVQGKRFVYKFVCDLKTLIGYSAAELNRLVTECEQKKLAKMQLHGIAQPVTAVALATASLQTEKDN
# Procedure, shortened: as §1
# ERG = target: T4, ERG (Homo sapiens, UniProt P11308 1-479); settings: protein: recombinant; tags: N-terminal GST; dsDNA, one strand shown
# T4 sequence: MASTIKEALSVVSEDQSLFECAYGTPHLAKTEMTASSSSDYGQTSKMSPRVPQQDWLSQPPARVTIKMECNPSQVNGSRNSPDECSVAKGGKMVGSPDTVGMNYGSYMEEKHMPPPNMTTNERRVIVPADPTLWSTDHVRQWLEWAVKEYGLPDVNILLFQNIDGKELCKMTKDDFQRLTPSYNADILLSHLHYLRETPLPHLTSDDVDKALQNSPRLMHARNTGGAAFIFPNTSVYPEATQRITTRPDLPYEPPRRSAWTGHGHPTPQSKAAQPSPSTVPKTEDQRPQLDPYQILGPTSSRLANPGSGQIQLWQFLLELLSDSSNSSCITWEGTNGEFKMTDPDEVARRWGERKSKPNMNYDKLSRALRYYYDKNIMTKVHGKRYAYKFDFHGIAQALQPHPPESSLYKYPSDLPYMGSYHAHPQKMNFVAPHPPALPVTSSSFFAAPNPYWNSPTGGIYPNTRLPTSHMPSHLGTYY
# Procedure, shortened: as §1
# ELF1 = ELF1 (Homo sapiens, UniProt P32519 1-619); settings: protein: recombinant; tags: N-terminal GST; dsDNA, one strand shown
# Sequence of ELF1 (P32519 whole entry): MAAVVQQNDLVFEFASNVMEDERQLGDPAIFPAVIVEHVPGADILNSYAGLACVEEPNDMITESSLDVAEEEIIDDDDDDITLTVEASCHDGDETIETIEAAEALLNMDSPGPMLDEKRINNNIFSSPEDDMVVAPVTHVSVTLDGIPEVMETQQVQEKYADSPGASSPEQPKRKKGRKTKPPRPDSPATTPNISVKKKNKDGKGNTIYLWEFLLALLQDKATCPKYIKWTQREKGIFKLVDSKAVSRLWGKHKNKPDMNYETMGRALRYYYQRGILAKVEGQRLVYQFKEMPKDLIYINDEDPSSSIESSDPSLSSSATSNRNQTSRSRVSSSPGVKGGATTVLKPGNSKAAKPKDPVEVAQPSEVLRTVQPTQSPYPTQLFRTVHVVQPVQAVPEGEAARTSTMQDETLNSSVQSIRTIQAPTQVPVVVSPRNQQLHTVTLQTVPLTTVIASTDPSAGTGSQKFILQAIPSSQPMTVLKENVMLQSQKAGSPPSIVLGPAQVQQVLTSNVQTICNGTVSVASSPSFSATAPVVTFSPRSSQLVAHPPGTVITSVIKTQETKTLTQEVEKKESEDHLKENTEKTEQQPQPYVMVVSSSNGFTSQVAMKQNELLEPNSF
# Procedure, shortened: as §1
# EHF = target: T5, EHF (Homo sapiens, UniProt Q9NZC4 1-300); settings: protein: recombinant; tags: N-terminal GST; dsDNA, one strand shown
# T5 sequence: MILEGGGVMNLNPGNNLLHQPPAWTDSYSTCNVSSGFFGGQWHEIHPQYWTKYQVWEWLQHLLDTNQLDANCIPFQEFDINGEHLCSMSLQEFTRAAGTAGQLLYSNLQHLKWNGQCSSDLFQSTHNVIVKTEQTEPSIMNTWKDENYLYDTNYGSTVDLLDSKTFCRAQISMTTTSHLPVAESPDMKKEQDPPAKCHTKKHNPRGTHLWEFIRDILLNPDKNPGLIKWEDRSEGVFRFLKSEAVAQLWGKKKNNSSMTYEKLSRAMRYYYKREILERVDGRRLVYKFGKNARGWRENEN
# Procedure, shortened: as §1
# SPI1 = SPI1 (Homo sapiens, UniProt P17947 1-270); settings: protein: recombinant; tags: N-terminal GST; dsDNA, one strand shown
# Procedure, shortened: as §1
# SPIB = SPIB (Homo sapiens, UniProt Q01892 1-262); settings: protein: recombinant; tags: N-terminal GST; dsDNA, one strand shown
# Sequence of SPIB (Q01892 whole entry): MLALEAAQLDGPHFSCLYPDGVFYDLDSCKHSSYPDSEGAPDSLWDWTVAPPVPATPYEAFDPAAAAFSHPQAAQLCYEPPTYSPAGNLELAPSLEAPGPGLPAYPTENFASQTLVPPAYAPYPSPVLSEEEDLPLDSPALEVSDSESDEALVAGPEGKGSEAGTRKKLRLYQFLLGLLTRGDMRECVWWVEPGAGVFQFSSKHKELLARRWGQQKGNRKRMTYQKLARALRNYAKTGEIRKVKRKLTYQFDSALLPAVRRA
# Procedure, shortened: as §1
# ELK3 = target: T6, ELK3 (Homo sapiens, UniProt P41970 1-407); settings: protein: recombinant; tags: N-terminal GST; dsDNA, one strand shown
# T6 sequence: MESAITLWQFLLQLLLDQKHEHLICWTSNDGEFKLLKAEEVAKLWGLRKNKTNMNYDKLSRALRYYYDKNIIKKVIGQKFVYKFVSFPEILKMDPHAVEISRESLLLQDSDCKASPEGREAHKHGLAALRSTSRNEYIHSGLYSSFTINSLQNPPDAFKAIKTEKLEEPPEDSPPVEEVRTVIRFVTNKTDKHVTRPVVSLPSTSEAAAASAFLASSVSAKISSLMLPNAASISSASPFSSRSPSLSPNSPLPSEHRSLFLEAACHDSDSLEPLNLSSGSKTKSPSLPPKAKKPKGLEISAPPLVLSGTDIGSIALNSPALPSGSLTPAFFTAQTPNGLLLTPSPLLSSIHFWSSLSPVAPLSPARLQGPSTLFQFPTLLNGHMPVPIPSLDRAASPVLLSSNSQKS
# Procedure, shortened: as §1
# FEV = target: T7, FEV (Homo sapiens, UniProt Q99581 1-238); settings: protein: recombinant; tags: N-terminal GST; dsDNA, one strand shown
# T7 sequence: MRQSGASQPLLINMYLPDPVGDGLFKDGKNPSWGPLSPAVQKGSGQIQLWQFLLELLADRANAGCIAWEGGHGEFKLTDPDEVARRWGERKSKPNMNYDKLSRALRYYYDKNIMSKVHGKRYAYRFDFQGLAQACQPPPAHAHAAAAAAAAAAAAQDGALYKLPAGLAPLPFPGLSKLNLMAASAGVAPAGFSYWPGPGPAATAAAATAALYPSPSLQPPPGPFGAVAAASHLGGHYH
# Procedure, shortened: as §1
# ETV5 = ETV5 (Homo sapiens, UniProt P41161 1-510); settings: protein: recombinant; tags: N-terminal GST; dsDNA, one strand shown
# Sequence of ETV5 (P41161 whole entry): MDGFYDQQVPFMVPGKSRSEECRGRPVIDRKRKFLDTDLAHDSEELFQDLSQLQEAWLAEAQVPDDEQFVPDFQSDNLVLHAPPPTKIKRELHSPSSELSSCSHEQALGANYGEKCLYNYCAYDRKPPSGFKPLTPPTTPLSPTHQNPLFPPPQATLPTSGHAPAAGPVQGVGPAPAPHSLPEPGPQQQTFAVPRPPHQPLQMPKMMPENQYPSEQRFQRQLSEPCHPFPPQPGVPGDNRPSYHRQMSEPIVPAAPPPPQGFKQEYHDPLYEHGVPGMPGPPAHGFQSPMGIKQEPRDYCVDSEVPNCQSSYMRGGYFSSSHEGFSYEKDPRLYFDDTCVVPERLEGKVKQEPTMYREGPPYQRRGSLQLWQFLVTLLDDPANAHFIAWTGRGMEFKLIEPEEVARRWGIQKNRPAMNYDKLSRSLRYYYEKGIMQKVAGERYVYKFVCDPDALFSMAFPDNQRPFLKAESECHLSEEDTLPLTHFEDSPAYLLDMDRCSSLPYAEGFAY
# Procedure, shortened: as §1
# HSF1 = HSF1 (Homo sapiens, UniProt Q00613 1-529); settings: protein: recombinant; tags: N-terminal GST; chain copies: 3; dsDNA, one strand shown
# Sequence of HSF1 (Q00613 whole entry): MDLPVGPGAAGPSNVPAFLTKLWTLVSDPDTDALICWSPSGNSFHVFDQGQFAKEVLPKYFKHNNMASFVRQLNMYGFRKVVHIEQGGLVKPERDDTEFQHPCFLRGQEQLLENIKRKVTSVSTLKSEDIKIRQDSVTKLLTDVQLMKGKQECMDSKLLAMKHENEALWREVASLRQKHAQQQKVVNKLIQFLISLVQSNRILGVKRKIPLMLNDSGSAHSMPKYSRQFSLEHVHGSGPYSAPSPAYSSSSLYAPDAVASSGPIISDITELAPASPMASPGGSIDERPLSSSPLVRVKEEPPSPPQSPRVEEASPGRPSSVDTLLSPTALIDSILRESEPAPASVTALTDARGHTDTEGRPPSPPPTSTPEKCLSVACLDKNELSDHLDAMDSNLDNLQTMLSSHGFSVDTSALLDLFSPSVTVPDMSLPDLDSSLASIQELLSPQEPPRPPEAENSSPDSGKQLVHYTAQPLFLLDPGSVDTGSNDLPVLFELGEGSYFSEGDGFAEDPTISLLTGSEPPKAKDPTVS
# Procedure, shortened: as §1
# SPIC = target: T8, SPIC (Homo sapiens, UniProt Q8N5J4 1-248); settings: protein: recombinant; tags: N-terminal GST; dsDNA, one strand shown
# T8 sequence: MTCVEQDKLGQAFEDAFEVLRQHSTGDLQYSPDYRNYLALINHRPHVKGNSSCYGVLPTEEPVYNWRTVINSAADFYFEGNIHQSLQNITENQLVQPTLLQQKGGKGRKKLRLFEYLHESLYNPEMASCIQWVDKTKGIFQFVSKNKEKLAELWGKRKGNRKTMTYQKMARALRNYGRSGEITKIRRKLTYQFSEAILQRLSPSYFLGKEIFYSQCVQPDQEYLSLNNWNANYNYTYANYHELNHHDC
# Procedure, shortened: as §1
# ELF4 = ELF4 (Homo sapiens, UniProt Q99607 1-663); settings: protein: recombinant; tags: N-terminal GST; dsDNA, one strand shown
# Sequence of ELF4 (Q99607 whole entry): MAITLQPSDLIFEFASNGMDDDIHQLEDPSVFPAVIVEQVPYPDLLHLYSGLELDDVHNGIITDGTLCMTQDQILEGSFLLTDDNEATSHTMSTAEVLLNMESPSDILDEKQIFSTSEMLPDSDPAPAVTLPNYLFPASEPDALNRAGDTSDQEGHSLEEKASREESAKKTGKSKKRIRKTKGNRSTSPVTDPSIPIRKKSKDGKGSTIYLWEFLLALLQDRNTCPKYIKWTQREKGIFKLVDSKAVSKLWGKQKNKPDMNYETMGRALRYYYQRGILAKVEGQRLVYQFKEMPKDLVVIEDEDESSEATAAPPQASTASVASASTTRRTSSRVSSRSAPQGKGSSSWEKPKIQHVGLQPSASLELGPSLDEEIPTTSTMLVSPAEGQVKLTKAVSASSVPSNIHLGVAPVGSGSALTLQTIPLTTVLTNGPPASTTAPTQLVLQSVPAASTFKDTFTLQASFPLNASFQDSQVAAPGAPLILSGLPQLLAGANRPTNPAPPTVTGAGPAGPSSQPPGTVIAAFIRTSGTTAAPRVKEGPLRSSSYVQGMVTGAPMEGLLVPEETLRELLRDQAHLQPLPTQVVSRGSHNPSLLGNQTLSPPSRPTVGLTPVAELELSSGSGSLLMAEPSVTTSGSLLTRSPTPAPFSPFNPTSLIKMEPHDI
# Procedure, shortened: as §1
# ELK4 = target: T9, ELK4 (Homo sapiens, UniProt P28324-2 1-405); settings: protein: recombinant; tags: N-terminal GST; dsDNA, one strand shown
# T9 sequence: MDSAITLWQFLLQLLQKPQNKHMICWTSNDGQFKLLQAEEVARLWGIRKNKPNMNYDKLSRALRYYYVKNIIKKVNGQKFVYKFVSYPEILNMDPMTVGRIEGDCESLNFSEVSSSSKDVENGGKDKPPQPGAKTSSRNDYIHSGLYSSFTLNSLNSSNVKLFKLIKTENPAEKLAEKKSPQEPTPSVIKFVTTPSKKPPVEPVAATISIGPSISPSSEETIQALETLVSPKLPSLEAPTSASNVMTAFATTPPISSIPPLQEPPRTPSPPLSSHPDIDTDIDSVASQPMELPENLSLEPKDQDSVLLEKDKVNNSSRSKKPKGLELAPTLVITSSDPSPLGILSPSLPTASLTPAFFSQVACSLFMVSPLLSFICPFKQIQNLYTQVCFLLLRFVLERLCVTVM
# Procedure, shortened: as §1
# ETV2 = target: T10, ETV2 (Homo sapiens, UniProt O00321 1-342); settings: protein: recombinant; tags: N-terminal GST; dsDNA, one strand shown
# T10 sequence: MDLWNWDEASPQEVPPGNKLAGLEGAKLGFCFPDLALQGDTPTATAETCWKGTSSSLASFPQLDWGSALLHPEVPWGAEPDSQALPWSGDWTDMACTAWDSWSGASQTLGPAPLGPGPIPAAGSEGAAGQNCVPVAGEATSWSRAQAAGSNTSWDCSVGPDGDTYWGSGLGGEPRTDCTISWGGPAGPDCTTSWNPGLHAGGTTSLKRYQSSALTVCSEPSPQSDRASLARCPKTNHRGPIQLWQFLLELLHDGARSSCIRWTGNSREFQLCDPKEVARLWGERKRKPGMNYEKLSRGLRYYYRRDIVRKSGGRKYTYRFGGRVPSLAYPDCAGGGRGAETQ
# Procedure, shortened: as §1
# ELF3 = target: T11, ELF3 (Homo sapiens, UniProt P78545 1-371); settings: protein: recombinant; tags: N-terminal GST; dsDNA, one strand shown
# T11 sequence: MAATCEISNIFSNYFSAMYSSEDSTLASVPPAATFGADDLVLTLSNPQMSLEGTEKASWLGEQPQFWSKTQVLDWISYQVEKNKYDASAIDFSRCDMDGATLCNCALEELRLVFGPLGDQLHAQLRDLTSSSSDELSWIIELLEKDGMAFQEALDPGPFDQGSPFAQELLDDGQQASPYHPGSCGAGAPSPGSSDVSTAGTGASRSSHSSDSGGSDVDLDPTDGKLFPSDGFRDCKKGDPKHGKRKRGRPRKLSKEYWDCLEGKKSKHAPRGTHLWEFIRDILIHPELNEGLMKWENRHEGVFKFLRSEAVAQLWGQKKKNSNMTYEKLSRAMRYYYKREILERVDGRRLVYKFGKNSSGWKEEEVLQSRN
# Procedure, shortened: as §1
# CRX = CRX (Homo sapiens, UniProt O43186 1-299); settings: protein: recombinant; tags: N-terminal GST; dsDNA, one strand shown
# Sequence of CRX (O43186 whole entry): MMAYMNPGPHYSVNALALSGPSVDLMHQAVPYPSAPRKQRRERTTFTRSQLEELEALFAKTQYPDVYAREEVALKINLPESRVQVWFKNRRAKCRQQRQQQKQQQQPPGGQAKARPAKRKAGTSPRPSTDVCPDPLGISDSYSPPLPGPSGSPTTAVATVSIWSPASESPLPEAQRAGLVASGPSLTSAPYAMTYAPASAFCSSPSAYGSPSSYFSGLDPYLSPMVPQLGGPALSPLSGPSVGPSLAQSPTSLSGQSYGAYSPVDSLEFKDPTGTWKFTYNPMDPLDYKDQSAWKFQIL
# Procedure, shortened: as §1
# ETV1 = ETV1 (Homo sapiens, UniProt P50549 1-477); settings: protein: recombinant; tags: N-terminal GST; dsDNA, one strand shown
# Sequence of ETV1 (P50549 whole entry): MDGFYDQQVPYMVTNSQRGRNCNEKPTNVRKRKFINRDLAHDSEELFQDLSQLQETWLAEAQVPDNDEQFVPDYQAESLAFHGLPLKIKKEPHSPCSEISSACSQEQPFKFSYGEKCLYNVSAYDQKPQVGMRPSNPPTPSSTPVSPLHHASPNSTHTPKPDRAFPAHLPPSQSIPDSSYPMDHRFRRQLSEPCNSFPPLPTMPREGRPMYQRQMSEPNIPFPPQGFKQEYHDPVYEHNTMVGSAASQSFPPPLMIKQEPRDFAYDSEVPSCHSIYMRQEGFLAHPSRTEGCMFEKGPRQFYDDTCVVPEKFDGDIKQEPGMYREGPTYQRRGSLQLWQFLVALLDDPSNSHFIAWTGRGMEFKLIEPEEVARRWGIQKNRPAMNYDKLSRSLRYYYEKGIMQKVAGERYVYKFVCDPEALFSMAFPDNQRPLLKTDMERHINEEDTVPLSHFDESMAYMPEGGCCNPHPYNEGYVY
# Procedure, shortened: as §1
sequence,measurement,setting,value
TTTTGA,binding signal,FLI1,"1.13 fold enrichment (6-mer frequency, TF over GST control)"
same,binding signal,ELK1,"1.18 fold enrichment (6-mer frequency, TF over GST control)"
same,binding signal,GABPA,"1.13 fold enrichment (6-mer frequency, TF over GST control)"
same,binding signal,ERG,"1.11 fold enrichment (6-mer frequency, TF over GST control)"
same,binding signal,ELF1,"1.17 fold enrichment (6-mer frequency, TF over GST control)"
same,binding signal,EHF,"1.17 fold enrichment (6-mer frequency, TF over GST control)"
same,binding signal,SPI1,"1.13 fold enrichment (6-mer frequency, TF over GST control)"
same,binding signal,SPIB,"1.04 fold enrichment (6-mer frequency, TF over GST control)"
same,binding signal,ELK3,"1.06 fold enrichment (6-mer frequency, TF over GST control)"
same,binding signal,FEV,"1 fold enrichment (6-mer frequency, TF over GST control)"
same,binding signal,ETV5,"1.19 fold enrichment (6-mer frequency, TF over GST control)"
same,binding signal,HSF1,"1.12 fold enrichment (6-mer frequency, TF over GST control)"
same,binding signal,SPIC,"1.21 fold enrichment (6-mer frequency, TF over GST control)"
same,binding signal,ELF4,"1.19 fold enrichment (6-mer frequency, TF over GST control)"
same,binding signal,ELK4,"1.22 fold enrichment (6-mer frequency, TF over GST control)"
same,binding signal,ETV2,"1.2 fold enrichment (6-mer frequency, TF over GST control)"
same,binding signal,ELF3,"1.25 fold enrichment (6-mer frequency, TF over GST control)"
same,binding signal,CRX,"1.17 fold enrichment (6-mer frequency, TF over GST control)"
same,binding signal,ETV1,"1.13 fold enrichment (6-mer frequency, TF over GST control)"
